The record followed here is PubChem BioAssay (Tox21).

Molecules are shown by their SMILES. Results filed as inconclusive are left out. Calls of active or inactive are those of the source. Calls come from the whole dose curve; as a rule, active = well fitted cell-killing curve with a large enough effect in the repeat runs; inconclusive = weak or mixed curves; inactive = flat fitted curve, though single readings scatter.
% is set by controls: 0 for no effect and ±100 for the full control effect.

This test in a line: qHTS assay to identify small molecule antagonists of the TGF-beta/Smad signaling pathway - cell viability counter screen (AID 1346824). Note: nearly all actives have a fitted effect of over 50% in size. Particulars: SBE-bla HEK293T viability, CellTiter-Glo luminescence; series mostly up to 76.8 µM. The text has this: U.S. Tox21 Program National Center for Advancing Translational Sciences [NCATS] NIH Chemical Genomics Center [NCGC] U.S. Environmental Protection Agency [EPA] National Institutes of Environmental Health Sciences [NIEHS] National Toxicology Program [NTP] U.S. Food and Drug Administration [FDA] Tox21 Assay Overview: Transforming growth factor beta (TGF-beta) superfamily consists of a large number of structurally related dimeric proteins that act as hormones or local mediators in regulating a wide range of biological functions. This superfamily includes TGF-betas themselves, the bone morphogenetic proteins (BMPs) and the activins. These ligands induce oligomerization of serine/threonine receptor kinases and phosphorylate the cytoplasmic signaling molecules of Smad protein family. CellSensor SBE-bla HEK 293T cell line (Life Technologies, Carlsbad, CA), responsive to TGF-beta was used to screen Tox21 10K compound library for identification of agonists/antagonists of the Smad signaling pathway. This cell line contains a beta-lactamase reporter gene under control of the Smad binding element (SBE) stably integrated into HEK 293T cells. Also cytotoxicity of the compounds was tested in parallel by measuring the cell viability using CellTiter-Glo assay system in the same wells.
Tox21 Assay Protocol Summary: SBE-bla HEK 293T cells were dispensed at 4,000/well in 5 uL of assay medium into black wall/clear-bottom 1536-well plates using a Multidrop Combi (ThermoFisher Scientific, Waltham, MA) dispenser. After the assay plates were incubated at 37 C and 5% CO2 for an overnight, 23 nL of compounds dissolved in DMSO, positive controls or DMSO only was transferred to the assay plate by a Pintool station (Kalypsys, San Diego, CA). Compound transfer was followed by the addition of 1 uL of 0.25 ng/mL TGF-beta1 or assay buffer using two separate tips of Flying Reagent Dispenser (FRD, Aurora Discovery, San Diego, CA). The assay plates were incubated at 37 C and 5% CO2 for 5 hr. One uL of LiveBLAzer B/G FRET substrate (Life Technologies) was added using a Flying Reagent Dispenser (FRD, Aurora Discovery, San Diego, CA) and the plates were incubated at room temperature for 2 hr. Fluorescence intensity (405 nm excitation, 460 nm and 530 nm emissions) was measured using an Envision plate reader (PerkinElmer, Shelton, CT). For cytotoxicity read, 4 uL of CellTiter-Glo reagent (Promega Corporation, Madison, WI) was added to each well of the assay plates using FRD. After 30 min incubation at room temperature, the luminescence intensity was measured using ViewLux plate reader (PerkinElmer).
(In general: Quantitative high-throughput screening tests each substance at several concentrations.)
As for `CC(C)C(=O)OCCc1ccccc1`, the outcome was inactive.

With `COCCOCCOCCOCCO`, the outcome was inactive.

Take `CCCCCCCCSCC`: the outcome was inactive.

For the compound `CC1(C)S[C@@H]2[C@H](N=CN3CCCCCC3)C(=O)N2[C@H]1C(=O)O`, the compound was called inactive.

Consider `CN1C(C)(C)CCCC1(C)C`, for which the outcome was inactive.

Turning to `COc1nccnc1NS(=O)(=O)c1ccc(N)cc1`, the outcome was inactive.

As to `CC(C)c1ccc2cc(C(C)C)ccc2c1`, the compound was called inactive.

In the case of `O=C(OCc1ccccc1)C(=O)OCc1ccccc1`, the compound was called inactive.

For `Cc1[nH]cnc1-c1ccc(Cl)cc1`, the call was inactive.

Consider `CC(C)N(c1ccccc1)C(C)C`, for which the result was inactive.

For `COC(=O)CCc1ccc(OCC(O)CNC(C)C)cc1` (stereo not given), the result was inactive.

Consider `CN=C(NC#N)Nc1ccc(C2=NNC(=O)CC2C)cc1` (stereo not given), for which the outcome was inactive.

With `Oc1cn2c(n1)Nc1ccc(Cl)c(Cl)c1C2`, the viability change, negative = cytotoxic was 8.57% [at 15.8 µM] (inactive).

Take `CCOCCOC(=O)/C=C/c1ccc(OC)cc1`: the outcome was inactive.

Consider `COc1cc(C(=S)N2CCOCC2)cc(OC)c1OC`, for which the call was inactive.

Regarding `Nc1ccc(S(=O)(=O)Nc2ccc(Cl)nn2)cc1`, the result was inactive.

In the case of `O=C1c2cccc3c2[C@H](CCC3)CN1[C@@H]1CN2CCC1CC2`, the result was inactive.

As for `CC(C)C(=O)OCc1cccc(OC(=O)[C@@H]2N3C(=O)[C@@H](NC(=O)Cc4ccccc4)[C@H]3SC2(C)C)c1`, the compound was classed as inactive.

On to `O=C(NCCc1c[nH]c2ccccc12)c1cccnc1`, for which the call was inactive.

As to `CCCC/C=C\CCCCCCCCCC=O`, the outcome was inactive.

Turning to `Cc1cc(C(C)(C)C)c(O)c(C)c1CC1=NCCN1`, the result was inactive.

In the case of `CCOC(=O)CC(=O)c1ccccc1`, the outcome was inactive.

In the case of `COc1ccc2c(c1)C(=O)N(CCc1ccc(S(=O)(=O)NC(=O)NC3CCCCC3)cc1)C(=O)C2(C)C`, the compound was called inactive.

For the compound `CC[C@H](C)C(=O)O[C@H]1C[C@H](O)C=C2C=C[C@H](C)[C@H](CC[C@@H](O)C[C@@H](O)CC(=O)O)[C@H]21`, the compound was called inactive.

As for `CCOC(=O)[C@H](CCc1ccccc1)N[C@@H](C)C(=O)N1C(=O)N(C)C[C@H]1C(=O)O`, the outcome was inactive.

As for `CCCOC(OCCC)OCCC`, the result was inactive.

Consider `Cc1ccc2ccc(Cl)cc2n1`, for which the result was inactive.

As for `CCc1ccc(C=O)cc1`, the call was inactive.

With `Cc1ccccc1OCC(O)CO` (stereo not given), the compound was classed as inactive.

On to `O=C1CCCC(=O)O1`, for which the call was inactive.

Regarding `CCOCCOCCOCC`, the result was inactive.

In the case of `CCC(C)(CCC(C)C)C(=O)O` (stereo not given), the outcome was inactive.

With `COc1ccc(C2CNC(=O)C2)cc1OC1CCCC1` (stereo not given), the outcome was inactive.

Regarding `C=C(C)C1CCC(C)(O)CC1` (stereo not given), the outcome was inactive.

Consider `CC(C)C[C@H](NC(=O)CNC(=O)[C@H](Cc1ccc(O)cc1)NC(=O)[C@H](CO)NC(=O)[C@H](Cc1c[nH]c2ccccc12)NC(=O)[C@H](Cc1cnc[nH]1)NC(=O)[C@@H]1CCC(=O)N1)C(=O)N[C@@H](CCCN=C(N)N)C(=O)N1CCC[C@H]1C(=O)NCC(N)=O` (stereo in doubt), for which the outcome was inactive.

As to `CCCCCCCCOS(=O)(=O)O`, the compound was called inactive.

Take `CCCCCCOC(=O)CC`: the compound was called inactive.

Turning to `C[C@H](N)[C@H](O)c1cccc(O)c1`, the compound was classed as inactive.

In the case of `CC(CN)CC(C)(C)CCN` (stereo not given), the compound was classed as inactive.

Regarding `Cc1ccc2c(c1)OCC(=O)CO2`, the result was inactive.
